Structures are written as SMILES. Activity calls are given as the source filed them. No rule for the calls is given here.

In the test the target is Pantothenate synthetase (Mycobacterium tuberculosis (strain ATCC 25618 / H37Rv)) (UniProt P9WIL5). Description: Coupled enzyme confirmation of inhibitors against recombinant Mtb PanC (AID 375).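 Also: 0% = full reaction with vehicle and 100% = no enzyme background.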 The conditions noted are these: coupled enzyme assay; at 10 µM, stronger effect = higher value.
Chain of Pantothenate synthetase (Mycobacterium tuberculosis (strain ATCC 25618 / H37Rv)) (P9WIL5 whole entry, looked up): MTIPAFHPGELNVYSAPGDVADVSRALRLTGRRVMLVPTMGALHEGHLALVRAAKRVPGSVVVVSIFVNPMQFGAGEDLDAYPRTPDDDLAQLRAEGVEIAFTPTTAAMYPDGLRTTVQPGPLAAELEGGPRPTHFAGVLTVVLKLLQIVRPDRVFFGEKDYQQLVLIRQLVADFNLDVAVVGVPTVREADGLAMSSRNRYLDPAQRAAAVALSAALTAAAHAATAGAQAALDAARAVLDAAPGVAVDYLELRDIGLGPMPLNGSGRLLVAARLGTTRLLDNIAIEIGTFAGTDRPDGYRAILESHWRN
One may read the inhibition as the percentage by which the read-out fell short of the control. `Cc1ccc2nc(C3CCN(CC(=O)N4CCCCCC4)CC3)[nH]c2c1`: the inhibition is 0% (inactive). Regarding `CCOc1ccc(C(=O)Nc2cc(C)on2)cc1OCC`, the inhibition is 6% (inactive).

As to `CN(C)CCCN1C(=O)CSC1c1ccccc1` (stereo not given), the inhibition is 0% (inactive). Regarding `CCNCc1cc2cc(C)ccc2[nH]c1=O`, the inhibition is 0% (inactive). As for `CCC1(NC(C)=O)CC2CC1CC2NC(C)=O` (stereo not given), the inhibition was 0% (inactive). Under `Cc1[nH]c(=O)[nH]c(=O)c1S(=O)(=O)N1CCN(c2cccc(Cl)c2)CC1` stands 1% (inactive). Turning to `Cc1cccc(C)c1-n1nnnc1SCSc1nnnn1-c1c(C)cccc1C`, the inhibition was 1% (inactive). As for `COCCN(CCOC)C(=O)CCn1c(=O)oc2ccccc21`, the inhibition is 0% (inactive). On to `Cc1ccc(NC(=O)CN(C)S(=O)(=O)c2cccc3nsnc23)cc1Cl`, for which the inhibition was 1% (inactive). Consider `O=C(Cn1cnc2c(nnn2-c2ccc(F)cc2)c1=O)NCc1ccco1`, for which the inhibition is 0% (inactive). For the molecule `O=C(CSc1nc2ccccc2o1)Nc1ccccc1`, the inhibition is 0% (inactive). Under `Cc1[nH]nc(N=CC2=C(O)CC(C)(C)CC2=O)c1-c1ccc(Cl)cc1` stands 0% (inactive); under `COc1ccc(C(=O)N(Cc2ccco2)C(C(=O)NC2CCCC2)c2ccc(O)cc2)cc1OC` (stereo not given), 0% (inactive); under `CC(C)(C#N)Nn1cnnc1`, 0% (inactive). On to `CC1CCN(S(=O)(=O)c2cccc(C(=O)Nc3ccccn3)c2)CC1`, for which the inhibition is 0% (inactive). As to `O=C(CSc1nnc(NC(=O)C2CCC2)s1)NC1CC1`, the inhibition is 0% (inactive). Take `CCn1c(SCC(=O)Nc2ccc(C(C)=O)cc2)nc2ccccc21`: the inhibition is 3% (inactive).

`CCOC(=O)N1CCN(CC(O)COc2ccccc2C(C)CC)CC1` (stereo not given): the inhibition is 7% (inactive).

`ON=C1/C(=N\O)CC2(C/C1=N/O)OCCO2`: the inhibition was 0% (inactive). With `Cn1c(=O)[nH]c(=O)c2c1nc(N1CCCCC1)n2CCSc1ncccn1`, the inhibition is 0% (inactive). On to `C=CCn1c(SCc2cc(=O)n3ccsc3n2)nnc1C1CCCCC1`, for which the inhibition is 0% (inactive). Under `CCN(CC)CC#CCOC(=O)C(O)(c1ccccc1)C1CCCCC1` (stereo not given) stands 1% (inactive).

As to `O=C(c1cccnc1NCc1ccccc1)N1CCOCC1`, the inhibition was 0% (inactive). In the case of `Cc1cc(C(=O)COc2cccc3cccnc23)c(C)n1C`, the inhibition is 0% (inactive). As to `Cc1ccc(CNC(=O)C2CC(=O)OC23CCCC3)c(C)c1` (stereo not given), the inhibition is 0% (inactive).

As for `Cn1c(=O)cc(OCCCC(=O)Nc2ccc3c(c2)OCCO3)c2ccccc21`, the inhibition was 1% (inactive). Under `COc1cc2c(cc1OC)C(C)N(C(=O)Cn1ncc3c1-c1ccccc1OC3)CC2` (stereo not given) stands 0% (inactive); under `Cc1ccc(-c2nc3cc(N)ccc3o2)cc1`, 0% (inactive). Under `Cc1cccc(-n2ncc(C#N)c2N)c1` stands 1% (inactive); under `Nc1nc(N2CCN(C/C=C/c3ccccc3)CC2)nc2ccccc12`, 7% (inactive).

As for `COc1ccc(S(=O)(=O)NCCC(=O)NC2CCCCCCC2)cc1`, the inhibition is 0% (inactive).

Consider `Cn1nnnc1SCC(=O)NCc1ccco1`, for which the inhibition was 5% (inactive). With `Cc1nnc(N(C)C(=O)Cc2ccc3c(c2)OCO3)s1`, the inhibition is 0% (inactive). To `C/C(=N\O)c1ccc2c3c([nH]c2c1)CCCC3` belongs 2% (inactive); to `C1CCN=C(Nc2nc3c(s2)CCCC3)CC1`, 3% (inactive); to `Cc1ccc(-c2cn3cccnc3n2)cc1NC(=O)c1ccc(Br)o1`, 0% (inactive). In the case of `Cc1ccc(NC(=O)C2CCCN2C(=O)Oc2ccccc2)cc1` (stereo not given), the inhibition was 1% (inactive). Take `Cc1cc(C)n(-c2nnc(C)n2/N=C/c2ccccc2F)n1`: the inhibition was 9% (inactive).

As for `CCOC(=O)CN(C(=O)c1ccccc1)c1ccccc1C`, the inhibition was 0% (inactive). Regarding `c1ccc(Cn2ncc3c2ncn2c(-c4ccncc4)nnc32)cc1`, the inhibition is 0% (inactive).

These data come from PubChem BioAssay.
